# In PubChem BioAssay (NCATS):
# Inconclusive results are not listed. Activity calls are given as the source filed them. Unless noted, calls follow the shape of the dose curve; as a rule, active = well fitted curve in the direction sought with a large enough effect; inconclusive = small, poorly fitted or top-dose-only effect, or another doubt; inactive = no such curve, though single readings can be large; an effect the other way counts as inactive or inconclusive. Positions of bridges follow the written chain, without caps; N, C: chain ends. Non-standard residues stand in square brackets, D forms with d. Residues, ends and D or L forms follow the SMILES beside them. *: point of attachment. X1 = CCC(C)C(N)C1=NC(C(=O)*)CS1; dOrn = NCCC[C@@H](N)C(=O)O
# Target: Aldehyde dehydrogenase, mitochondrial (Homo sapiens) (UniProt P05091)
# Assay: qHTS for Inhibitors of the Aldehyde Dehydrogenase Family (ALDH2) Confirmatory screens (AID 2061303; active = well fitted inhibition curve with a large enough effect; title and protocol of this record describe different tests; also: nearly all actives have a fitted effect of over 45% in size; also: potency is read from the fitted curve at half-maximal effect; as to activity change, negative = inhibition: % is scaled to controls: 0 for no effect and ±100 for the full control effect)
# Conditions: ALDH inhibition qHTS; series mostly up to 45.4 µM; activity change, negative = inhibition: at the top concentration
Structure (SMILES),"activity change, negative = inhibition",Potency
N[C@@H](CCNCc1ccc(Cl)cc1)C(=O)N1CCCCC1,3.55% (inactive),–
O=C(C1CCCCC1)N(CCN1CCN(c2ccccc2O)CC1)c1ccccn1,-11.4% (inactive),–
COc1ccc2c(c1O)OC[C@H]1c3ccc(O)cc3O[C@@H]21,-6.89% (inactive),–
COc1ccc(-c2ccn(CC[C@](C)(C(=O)NO)S(C)(=O)=O)c(=O)c2)c(F)c1,–,7.94 µM (active)
COc1ccc(-c2cc3onc(-c4ccncc4)c3c(=O)n2C)cc1,8.2% (inactive),–
CC[C@H](CO)Nc1nc(NCc2ccc(-c3ccccn3)cc2)c2ncn(C(C)C)c2n1,7.05% (inactive),–
CC1(NC(=O)c2ccc(C#Cc3cccc(F)c3)cn2)COC1,63.3% (inactive),–
CN(C)c1ccc2c(c1)OC(N)=C(C#N)C2c1cccc(C(F)(F)F)c1 (configuration not stated),-12.3% (inactive),–
O=C(O)c1cn(C2CC2)c2cc(N3C[C@@H]4C[C@H]3CN4)c(F)cc2c1=O,-9.24% (inactive),–
CCCCNC(=O)[C@@H]1Cc2ccccc2N1C(=O)[C@@H](N)CC,8.13% (inactive),–
CCOC(=O)C1=C(N)Oc2ccc(Cl)cc2C1C(C#N)C(=O)OCC (configuration not stated),-15.6% (inactive),–
Cn1cnc(-c2nccc3c(=O)[nH]c(OCCCC(F)(F)F)nc23)c1,-10.6% (inactive),–
CCOC(=O)c1cccc(CNc2ccc(N(C)C(=O)Nc3ccccc3)cc2)c1,-3.68% (inactive),–
COCCN(C(=O)c1cc(OC)c(OC)c(OC)c1)c1nc(-c2ccccc2)cs1,-5.41% (inactive),–
C=CC(=O)N1CCN(C(=O)CNc2cc(-c3ccccc3Cl)c(Cl)cc2OC)CC1,-12.6% (inactive),–
COC(=O)N1CCN(Cc2cccc(NC(=O)Nc3ccc(C)nc3)c2F)CC1,0.837% (inactive),–
COC(=O)c1ccc(O[C@@H]2O[C@H](CO)[C@@H](O)[C@H](O)[C@H]2O)c(OC)c1,-18.9% [at 25.8 µM] (inactive),–
COc1ccnc(CCc2nc3ncccc3[nH]2)c1,-8.71% (inactive),–
COc1ccc(CCO[C@@H]2CCCC[C@H]2N2CC[C@@H](O)C2)cc1OC,1.07% (inactive),–
CC1(C)CCC2(C(=O)OC3OC(CO)C(O)C(O)C3O)CCC3(C)C(=CCC4C5(C)CCC(O)C(C)(C(=O)O)C5CCC43C)C2C1O (configuration not stated),-7.52% [at 16.9 µM] (inactive),–
Cn1cc(Nc2cnccc2C(=O)O)c2cccnc21,-14.6% (inactive),–
O=C(CCCCCCC(=O)Nc1ccccc1)NO,-2.32% (inactive),–
CCOC(=O)C1=C(N)Oc2ccc(Br)cc2C1C(C#N)C(=O)OCC (configuration not stated),-6.14% (inactive),–
Fc1ccc(N2CCN(CCC3OCCc4ccccc43)CC2)cc1 (configuration not stated),-10.5% (inactive),–
COc1ccc(NC(=O)c2ccc(-c3ccc(C(N)=O)cc3C)cc2)cc1N1CCN(C)CC1,6.16% (inactive),–
CC(C)(C)Nc1nc(Nc2ccc(C(N)=O)cc2)cc(N)c1C#N,–,7.08 µM (active)
Cc1ccccc1C#Cc1ccc(CCC(=O)O)cc1,5.26% (inactive),–

# Tested on: not listed separately
# Assay: qHTS for Inhibitors of the Aldehyde Dehydrogenase Family (ALDH1A2, ALDH1A3, ALDH2, ALDH3A1) (AID 2061307); also: nearly all actives have a fitted effect of over 50% in size; as to Potency: test system not described further here; potency is read from the fitted curve at half-maximal effect; as to activity change, negative = inhibition: % is scaled to controls: 0 for no effect and ±100 for the full control effect
# Conditions: ALDH inhibition qHTS; series mostly up to 50.3 µM; activity change, negative = inhibition: at the top concentration
Structure (SMILES),"activity change, negative = inhibition",Potency
Cc1nnc(-c2sc(NC(=O)[C@H](C(C)C)n3c(=O)[nH]c4ccccc4c3=O)nc2C)o1,-7.01% (inactive),–
CN(C)C(=O)Nc1cc(-c2ccccc2)ccc1N(C)C,-1.48% (inactive),–
CCCN(CCN1CCN(c2ccccc2OC)CC1)C1CCc2ncsc2C1 (configuration not stated),21.5% (inactive),–
O=C1CC(c2ccc([N+](=O)[O-])cc2)=NN1c1ccccc1,7.62% (inactive),–
O=C(O)c1cnn(-c2nc3cc(OC(F)(F)F)c(Cl)cc3[nH]2)c1,–,13.5 µM (active)
CO/N=C(/C(=O)N[C@@H]1C(=O)N2C(C(=O)O)=C(Cn3ccc(=N)n3CCO)CS[C@H]12)c1csc(N)n1,-26.9% (inactive),–
CC(=O)Nc1sc2c(c1-c1nc3ccccc3s1)CNC2,–,7.12 µM (active)
N[C@@H](CCNCc1ccc(Cl)cc1)C(=O)N1CCCCC1,51.3% (inactive),–
O=C(C1CCCCC1)N(CCN1CCN(c2ccccc2O)CC1)c1ccccn1,-4.33% (inactive),–
COc1ccc(-c2cc3onc(-c4ccncc4)c3c(=O)n2C)cc1,-11.7% (inactive),–
CC[C@H](CO)Nc1nc(NCc2ccc(-c3ccccn3)cc2)c2ncn(C(C)C)c2n1,0.715% (inactive),–
CN(C)c1ccc2c(c1)OC(N)=C(C#N)C2c1cccc(C(F)(F)F)c1 (configuration not stated),-12.3% (inactive),–
CCCCNC(=O)[C@@H]1Cc2ccccc2N1C(=O)[C@@H](N)CC,-5.78% (inactive),–
Cn1cnc(-c2nccc3c(=O)[nH]c(OCCCC(F)(F)F)nc23)c1,-0.487% (inactive),–
CCOC(=O)c1cccc(CNc2ccc(N(C)C(=O)Nc3ccccc3)cc2)c1,-18.8% (inactive),–
COCCN(C(=O)c1cc(OC)c(OC)c(OC)c1)c1nc(-c2ccccc2)cs1,1.65% (inactive),–
COc1ccnc(CCc2nc3ncccc3[nH]2)c1,6.25% (inactive),–
COc1ccc(CCO[C@@H]2CCCC[C@H]2N2CC[C@@H](O)C2)cc1OC,-5.18% (inactive),–
Fc1ccc(N2CCN(CCC3OCCc4ccccc43)CC2)cc1 (configuration not stated),-29.5% (inactive),–

# Target: Aldehyde dehydrogenase, mitochondrial (Homo sapiens) (UniProt P05091)
# Assay: qHTS for Inhibitors of the Aldehyde Dehydrogenase Family (ALDH2) Primary screen (AID 2061308);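 also: plate controls were vehicle for no effect and reference inhibitor for full effect; nearly all actives have a fitted effect of over 55% in size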
# Conditions: ALDH2 enzyme inhibition qHTS, 1536-well; series mostly up to 56 µM; activity change, negative = inhibition: at the top concentration
Structure (SMILES),"activity change, negative = inhibition",Potency
CCC(C)C(N)C1=NC(C(=O)N[C@@H](CC(C)C)C(=O)N[C@H](CCC(=O)O)C(=O)N[C@H](C(=O)N[C@H]2CCCCNC(=O)[C@H](CC(N)=O)NC(=O)[C@@H](CC(=O)O)NC(=O)[C@H](Cc3cnc[nH]3)NC(=O)[C@@H](Cc3ccccc3)NC(=O)[C@H]([C@@H](C)CC)NC(=O)[C@@H](CCCN)NC2=O)[C@@H](C)CC)CS1 (some centres not stated) (X1-L[dE]IK[dOrn]I[dF]H[dD]N; lactam 4-C),-9.15% [at 28 µM] (inactive),–
C=CC(=O)Nc1cccc(Nc2nc(Nc3ccc(Oc4ccnc(C(=O)NC)c4)cc3)ncc2F)c1,-5.96% (inactive),–
Oc1ccc(Nc2nc(-c3ccc(Cl)cc3)cs2)cc1,-8.42% (inactive),–
CC(=O)NC(C)c1cnc(-c2cnc(Oc3ccc(OC(C)C)cc3)s2)s1 (configuration not stated),12% (inactive),–
Clc1ncoc1-c1c[nH]c2ccccc12,5.63% (inactive),–
O=C(Nc1ccccc1)N1CCN(Cc2ccc3ccccc3n2)CC1,6.77% (inactive),–
COc1ccc2c(c1O)OC[C@H]1c3ccc(O)cc3O[C@@H]21,-13.3% (inactive),–
COc1ccc(-c2ccn(CC[C@](C)(C(=O)NO)S(C)(=O)=O)c(=O)c2)c(F)c1,0.266% (inactive),–
CC1(NC(=O)c2ccc(C#Cc3cccc(F)c3)cn2)COC1,37.2% (inactive),–
O=C(O)c1cn(C2CC2)c2cc(N3C[C@@H]4C[C@H]3CN4)c(F)cc2c1=O,-13.9% (inactive),–
CCOC(=O)C1=C(N)Oc2ccc(Cl)cc2C1C(C#N)C(=O)OCC (configuration not stated),2.54% (inactive),–
C=CC(=O)N1CCN(C(=O)CNc2cc(-c3ccccc3Cl)c(Cl)cc2OC)CC1,-4.77% (inactive),–
COC(=O)N1CCN(Cc2cccc(NC(=O)Nc3ccc(C)nc3)c2F)CC1,-1.3% (inactive),–
COC(=O)c1ccc(O[C@@H]2O[C@H](CO)[C@@H](O)[C@H](O)[C@H]2O)c(OC)c1,-1.91% (inactive),–
CC1(C)CCC2(C(=O)OC3OC(CO)C(O)C(O)C3O)CCC3(C)C(=CCC4C5(C)CCC(O)C(C)(C(=O)O)C5CCC43C)C2C1O (configuration not stated),-0.229% [at 16.9 µM] (inactive),–
Cn1cc(Nc2cnccc2C(=O)O)c2cccnc21,3.38% (inactive),–
O=C(CCCCCCC(=O)Nc1ccccc1)NO,0.0646% (inactive),–
CCOC(=O)C1=C(N)Oc2ccc(Br)cc2C1C(C#N)C(=O)OCC (configuration not stated),–,inactive
COc1ccc(NC(=O)c2ccc(-c3ccc(C(N)=O)cc3C)cc2)cc1N1CCN(C)CC1,8.47% (inactive),–
CC(C)(C)Nc1nc(Nc2ccc(C(N)=O)cc2)cc(N)c1C#N,-24.4% (inactive),–
Cc1ccccc1C#Cc1ccc(CCC(=O)O)cc1,9.6% (inactive),–
